Results as given in patent US20150152398, “Endoribonuclease and Methods of Use Thereof” (The Regents of the University of California, published 2015).

Biological target: T1, TtCas6A (TTHA0078, Cas6) (Thermus thermophilus HB8)
T1 chain: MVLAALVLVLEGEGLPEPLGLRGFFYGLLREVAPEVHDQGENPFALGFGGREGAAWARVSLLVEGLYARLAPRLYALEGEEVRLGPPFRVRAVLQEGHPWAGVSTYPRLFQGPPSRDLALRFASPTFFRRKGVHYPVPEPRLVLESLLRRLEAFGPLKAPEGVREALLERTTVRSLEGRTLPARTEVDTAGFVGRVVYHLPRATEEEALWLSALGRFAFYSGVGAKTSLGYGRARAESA
Test: EMSA; Kd in FIG. 24C only
Settings: chain copies: 2 stated (dimer in solution); hairpin; ssRNA; [17,28]
Source text: FIG. 22 illustrates that TtCas6A and TtCas6B both cleave repeats R1 and R3 and retain their cleaved products. (A) Sequences and predicted secondary structures of T. thermophilus CRISPR repeats. Sites of cleavage are indicated with blue arrows. TtCas6e (TTHB192) cleaves repeat R2, while TtCas6A (TTHA0078) and TtCas6B (TTHB231) both cleave repeats R1 and R3. (B) Cleavage product binding affinities of TtCas6A and TtCas6B enzymes. Maltose binding protein (MBP)-fused TtCas6A or TtCas6B were bound to in 5′-radiolabelled, vitro transcribed R1 and R3 RNAs. Bound and unbound fractions were resolved by electrophoresis on a native polyacrylamide gel and visualized by phosphorimaging. The data for these and all subsequent binding assays were fit with standard binding isotherms (solid line). Error bars on each data point denote standard error of the mean (SEM) from three independent experiments. (C) Experiments to confirm single turnover. RNA cleavage assays were carried out at indicated protein:RNA ratios. RNA cleavage was monitored using denaturing polyacrylamide gel electrophoresis. The data from these and all subsequent endoribonuclease activity assays were fit with single exponential curves to yield first-order rate constants. (Top to bottom: FIG. 22A, SEQ ID NOs: 1, 2, 55).
To test the importance of the stem sequence for substrate RNA recognition by TtCas6A, a series of EMSAs was performed using R1 repeat-derived RNAs that carried single base pair substitutions (C-G→A-U). All mutant RNAs contained the complete 5′ segment and additional two nucleotides downstream of the cleavage site. Compared to the wild-type RNA, substitution of any of the four C-G base pairs in the stem led to about five-fold decrease in affinity (FIG. 24C). This is consistent with the observation that the lower three C-G base pairs are specifically read out by Arg129. The binding defect observed upon mutation of the closing (uppermost) base pair could be due to loss of stability of the stem-loop structure, which is determined by the closing base-pair (Serra et al, 1993). […]

Sequence	binding signal
GUUGCAAGGGAUUGAGACCCGUAAGGGUAU	~5 fold lower affinity than wild-type RNA

Same assay, conditions: chain copies: 2 stated (dimer in solution); hairpin; ssRNA; [18,27]

Sequence	binding signal
GUUGCAAGGGAUUGAGCACCGUAAGGUGAU	~5 fold lower affinity than wild-type RNA

Same assay, conditions: chain copies: 2 stated (dimer in solution); hairpin; ssRNA; [19,26]

Sequence	binding signal
GUUGCAAGGGAUUGAGCCACGUAAGUGGAU	~5 fold lower affinity than wild-type RNA
